From PubChem BioAssay AID862 (The Scripps Research Institute Molecular Screening Center, 2007)
In all, about 190,000 compounds went through this assay and about 1,700 (0.89%) were called active.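 Rule for the calls: active = inhibition above the mean inhibition across all screened compounds plus 3 SD (cut at about 44% in these data); inactive = the rest.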 This excerpt belongs to a sample that is enriched for actives.

Experiment: IL-6 driven STAT3 reporter inhibitors, primary screen, U3A cells, luciferase, luminescence, MLSCN library (AID 862);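 note: 0% = DMSO only wells and 100% = 100 µM nifuroxazide control wells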
Details: IL-6 STAT3-luciferase reporter, at 5.5 µM, hits give high values, host cell line lacks STAT1
With CCOc1ccc(Nc2nc(Cl)nc(N3CCN(c4ccc(OC)cc4)CC3)n2)cc1 the inhibition was -0.7% (inactive).
In the case of Cc1ccc(-c2cn(S(=O)(=O)c3cccc([N+](=O)[O-])c3)nc2N)cc1, the inhibition is reported as 12.3% (inactive).
In the case of CCc1cc2c(SCC(=O)Nc3ncc(Cl)c(C)c3Cl)ncnc2s1, the inhibition is reported as -5.3% (inactive).
For Cc1ccc(-n2cc3ccc([N+](=O)[O-])cc3n2)cc1, the inhibition was 38.8% (inactive).
In the case of Cc1cc(C)nc(SC2CCCCC2NS(=O)(=O)c2ccc(Cl)cc2)n1 (centres undefined), the inhibition is reported as -5.1% (inactive).
For Cc1ccc(-c2cn3cc([N+](=O)[O-])ccc3n2)cc1, the inhibition was 86.6% (active).
For CN(c1ccc2nc3ccccc3c(=O)n2n1)C1CCCCC1, the inhibition was 105% (active).
With COC(=O)CSc1ncnc2c1cnn2-c1ccc(C)cc1C the inhibition was 23.1% (inactive).
For CCOC(=O)c1[nH]c2c(c1C)C(=O)CC(c1ccc(N(C)C)cc1)C2 (centres undefined), the inhibition was -3.7% (inactive).
In the case of COc1ccc(C)cc1NC(=O)NCc1ccccn1, the inhibition is reported as 15% (inactive).
For CCN(CC)c1ccc(/C=N/Nc2nc(C)cc(C)n2)c(O)c1, the inhibition was 16% (inactive).
In the case of Cc1ccc(-n2ncc3c(N4CCN(c5ccc(F)cc5)CC4)ncnc32)c(C)c1, the inhibition is reported as 69.6% (active).
In the case of C=CC[n+]1c(-c2ccc(C)cc2)csc1NNC(=O)Nc1ccccc1, the inhibition is reported as 46.3% (active).
With COc1ccc(NS(=O)(=O)c2ccc(NC(=O)c3ccc(N(C)S(C)(=O)=O)cc3)cc2)cc1 the inhibition was 60.1% (active).
In the case of CCOc1ccc(N2C(=O)Nc3ccccc3C2(O)C(=O)NCc2ccco2)cc1 (centres undefined), the inhibition is reported as 4.6% (inactive).
With CC(C)CC(=O)N/C(N)=N/c1nc2ccccc2s1 the inhibition was 47% (active).
With O=C(Nc1ccc(N2CCN(C(=O)c3cccs3)CC2)cc1)c1cccnc1Cl the inhibition was 1.7% (inactive).
In the case of COc1ccc(OCC(=O)Nc2nnc(-c3ccco3)s2)cc1, the inhibition is reported as -12.3% (inactive).
With Cc1ccc(-n2nc3cc(C)c(NC(=O)c4cccnc4)cc3n2)cc1 the inhibition was 11.8% (inactive).
In the case of CSC(=S)N/N=C/c1c[nH]c2ccccc12, the inhibition is reported as -10.1% (inactive).
In the case of O=C(Nc1ccc2nccnc2c1)c1ccco1, the inhibition is reported as 14.3% (inactive).
For Cc1ccc(OCCCn2c(=O)oc3ccccc32)cc1, the inhibition was 16.3% (inactive).
For CCN(/N=C/c1ccc(N(C)C)cc1)c1nc2ccccc2[nH]1, the inhibition was 1.9% (inactive).
With COC(=O)c1c(C)oc2ccc(N(C(=O)Oc3ccccc3)S(=O)(=O)c3ccccc3)cc12 the inhibition was 5.2% (inactive).
For Cc1cc(F)ccc1S(=O)(=O)Nc1ncnc2scc(-c3ccc(F)cc3)c12, the inhibition was -1.8% (inactive).
For Cn1c(CNC(=O)C(C)(C)C)nc2ccccc21, the inhibition was 15.4% (inactive).
With Cc1ccc(Oc2ccc(N)cc2)cc1 the inhibition was 0.4% (inactive).
For O=C(c1cc(=O)c2ccccc2o1)N1CCN(c2ccccc2)CC1, the inhibition was 4.4% (inactive).
In the case of Cc1cccc(C(=O)N2CCCN(C(=O)c3cccc(C)c3)CC2)c1, the inhibition is reported as 3.3% (inactive).
In the case of c1coc(CNc2ncnc3ccccc23)c1, the inhibition is reported as 61.2% (active).
For NC1=NC(=O)S/C1=C\c1ccc(O)cc1, the inhibition was 3.3% (inactive).
With COc1ccc(CCNC(=O)Cn2c(=O)n(CC3CCCO3)c(=O)c3ccccc32)cc1OC (centres undefined) the inhibition was 10.4% (inactive).
With OC(COc1ccc(CN2CCSCC2)cc1)CN1CCCCC1 (centres undefined) the inhibition was 4.3% (inactive).
In the case of COc1cccc(NC(=O)Cn2c3ccccc3c3nc4n(c(=O)c32)CCS4)c1, the inhibition is reported as 12.7% (inactive).
For Cc1cc(-c2nnc(CCC(=O)NC(c3ccccc3)c3ccccc3)o2)no1, the inhibition was 9.8% (inactive).
For COc1ccc(S(=O)(=O)Nc2ccc3oc(C)c(C(C)=O)c3c2)cc1, the inhibition was 46% (active).
In the case of c1ccc(-c2nc(NCc3ccco3)c3ccccc3n2)cc1, the inhibition is reported as -1% (inactive).
In the case of Cc1ccc2nc(-c3ccncc3)cc(C(=O)Nc3ccc4c(c3)OCCO4)c2c1, the inhibition is reported as 26.4% (inactive).
With COc1cc2c(cc1O)[C@H](Cc1ccc(Oc3cc(C[C@@H]4NCCc5cc(OC)c(O)cc54)ccc3O)cc1)NCC2 the inhibition was -0.3% (inactive).
In the case of O=C(CC(=O)Nc1ccc(Cl)c(Cl)c1)N/N=C/c1ccc(O)cc1, the inhibition is reported as -5% (inactive).
With Cc1ccc(-c2csc(NC(=O)c3cccs3)n2)cc1 the inhibition was 12.6% (inactive).
In the case of O=c1c2ccccc2nc2n1C(CSc1ccc(F)cc1)CN2 (centres undefined), the inhibition is reported as -2.2% (inactive).
For CC(C)CNC(=O)CC(NCC(C)C)C(=O)O (centres undefined), the inhibition was 17.2% (inactive).
In the case of C/C(=N\NC(=O)CSc1nc2ccccc2c(=O)n1-c1ccccc1C)c1cccs1, the inhibition is reported as -9.1% (inactive).
In the case of CCn1c(NC(=O)c2nn(C)cc2Br)nc2ccccc21, the inhibition is reported as 5.2% (inactive).
For O=C1CCCC(O)=C1N=Nc1ccc2ncsc2c1, the inhibition was -0.2% (inactive).
In the case of Cn1c(CN2CCOCC2)nc2cc(NC(=O)c3ccc(Cl)cc3)ccc21, the inhibition is reported as 66.2% (active).
In the case of Cc1ccc2c(=O)oc(N(C)C)nc2c1, the inhibition is reported as -6.4% (inactive).
For Cc1nc2ccccc2cc1OCc1ccc(F)cc1, the inhibition was 73% (active).
With O=c1c2ccccc2nc2n1C(CSCc1cccc(C(F)(F)F)c1)CS2 (centres undefined) the inhibition was 49.3% (active).
In the case of Brc1ccc(-c2csc(N/N=C/c3ccc4c(c3)OCO4)n2)cc1, the inhibition is reported as 5% (inactive).
For O=C(CC(O)(C(F)(F)F)C(F)(F)F)Nc1ccc(Cl)c(Cl)c1, the inhibition was 65.1% (active).
With O=C(O)c1cccc(NC(=S)N/N=C/c2c[nH]c3ccccc23)c1 the inhibition was 73.2% (active).
In the case of CC(C)c1csc(CN2CCC(CO)(Cc3ccccc3)CC2)n1, the inhibition is reported as 2.1% (inactive).
For Cc1cc(C)cc(OCC(=O)Nc2ccc(S(=O)(=O)Nc3ccccn3)cc2)c1, the inhibition was -0.1% (inactive).
With CCC(=O)c1ccc(OCC(O)Cn2nc(C)c(C(C)=O)c2C)cc1 (centres undefined) the inhibition was 22.7% (inactive).
With Cc1cc(C(=O)NNC(=O)c2cccc(S(=O)(=O)N3CCOCC3)c2)c2ccccc2n1 the inhibition was 10% (inactive).
In the case of CC(C)N(C(=O)CSc1nc(COc2ccccc2)nc2ccccc12)C(C)C, the inhibition is reported as 10.8% (inactive).
For Cc1cc(NC(=O)CN2C(=O)NC(C)(CCc3ccccc3)C2=O)no1 (centres undefined), the inhibition was -5.6% (inactive).
With Nc1ccc(-c2nnc(-c3ccc(-c4ccccc4)cc3)o2)cc1 the inhibition was -2.7% (inactive).
For O=c1[nH]oc(O)c1-c1ncc(C(F)(F)F)cc1Cl, the inhibition was -6.5% (inactive).
For Nc1ccc(Oc2ccc(Cl)cc2)cc1, the inhibition was -0.6% (inactive).
In the case of CCCOC(=O)c1[nH]c2c(c1C)C(=O)CC(c1cccs1)C2 (centres undefined), the inhibition is reported as 3.8% (inactive).
With CC(=O)Nc1ccc(NC(=O)COc2ccc(S(=O)(=O)NC(C)c3ccccc3)cc2)cc1 (centres undefined) the inhibition was 16.1% (inactive).
